Screening data from PubChem.
The list is not random: actives were taken first. Their share in the collection is about 4%.
TWEAK Fn14 block: inhibitors of TWEAK-Fn14 signaling, primary screen, luciferase reporter cells, uHTS. actives 2% (n = 360,000). inhibition, % at 10 µM. TWEAK-stimulated Fn14 reporter cells, luciferase luminescence, 8 h; in the data active = inhibition above about 50%
CF NFkB inh: inhibitors of PAF-induced NF-kB signaling, primary screen, cell-based, GFP fluorescence, uHTS; KKLEB NF-kB-GFP reporter, GFP fluorescence overnight; inhibition, % at 5 µM; actives 0.86% (n = 360,000); AID 588850, 2011;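 active = at least 50% inhibition at 5 µM, scaled per plate between neutral and stimulator controls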;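 note: PAF is a Pseudomonas aeruginosa culture filtrate used as stimulus; plate controls were PAF-stimulated DMSO wells for no effect and unstimulated DMSO wells for full effect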
TROY signal inh: inhibitors of TROY-driven NF-kB signaling, primary screen, Q293 LMP1-TROYcd cells, NF-kB luciferase, uHTS. Q293 LMP1-TROYcd NF-kB luciferase reporter, 4 h. inhibition, % at 10 µM. actives 0.98% (n = 360,000). AID 1347056, 2019;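 active = compounds whose plate-normalised and pattern-corrected inhibition of the luciferase reporter signal at the single screening dose is 50% or more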
HIF-2a inh: HIF-2a reporter inhibitors, primary screen, luminescence, 786-0 RCC cells. 786-0 RCC cells HIF-2a reporter, luciferase luminescence, overnight. inhibition, % at 18.8 µM. actives 0.72% (n = 360,000). AID 624352, 2012;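 active = inhibition of the luminescence signal of 40% or more relative to plate controls, in a single-dose primary screen at 18.75 µM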
KKLEB tox: cytotoxicity in KKLEB CF airway cells, primary screen, cytotoxicity control for CF NF-kB inhibitor project, cell-based, uHTS, fluorescence assay plates; KKLEB CF airway cells viability, ATPlite luminescence, overnight; active compounds read low; cells stimulated with P. aeruginosa culture filtrate; AID 602141, 2011; actives 0.36% (n = 360,000); activity change (cytotoxicity), % at 5 µM;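 active = corrected activity change at or below -50% at 5 µM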
Peg3 promoter: Peg3 promoter-driven luciferase inhibitors, primary screen, cell-based, HeLa, luciferase luminescence | HeLa PEG-Prom luciferase reporter, overnight | actives 1.7% (n = 360,000) | inhibition, % at 20 µM;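 active = inhibition of at least 50% at 20 µM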
* = called active by the depositor; / = no result shown.

SMILES	TWEAK Fn14 block	CF NFkB inh	TROY signal inh	HIF-2a inh	KKLEB tox	Peg3 promoter
Cc1cccnc1NC(=O)Nc1cccc2ccccc12	56*	-14	66*	-26	5	-35
CCn1c(C)c(C(=O)O)c2cc(OC)c3ccccc3c21	5	-4	-6	10	0	12
O=C(Nc1ccccc1C(=O)NCc1cccnc1)c1ccccc1F	6	1	19	-2	8	3
COc1ccc(CCn2c(=N)c(C(=O)NCc3ccco3)cc3c(=O)n4ccccc4nc32)cc1OC	-8	-25	-4	2	-7	7
Cc1cccc(C2NC(c3cccc(C)c3)C(C)C(=O)C2C)c1 (centres undefined)	-22	-2	0	26	-1	17
Cc1cc(F)ccc1-c1cc(C(=O)Nc2ccccc2)[nH]n1	18	-17	-2	-56	12	-280
Cc1nc2cc(NC(=O)c3ccc(S(=O)(=O)N(C)c4ccccc4)cc3)ccc2o1	74*	2	14	-227	6	-188
CCn1c(NC(=O)Nc2ccccc2OC)nc2ccccc21	62*	-4	/	-11	2	-9
CCN(CC)S(=O)(=O)c1cccc(NC(=O)COC(=O)c2[nH]c(C)c(C(C)=O)c2C)c1	65*	-10	50	-14	13	8
CC1(C)Cc2c(sc(NC(=O)COc3ccc(Cl)cc3)c2C#N)C(C)(C)N1	101*	9	-21	-3	-2	8
Cc1ccc(Cn2c(C)c(C(=O)NCc3cccs3)sc2=O)cc1	-21	4	7	0	-14	12
Cc1ccc(-c2cc(-c3ccccc3)nc(Cl)n2)cc1	11	-7	-35	-96	-3	-45
Cc1ncc2c(n1)NC(=O)NC2	-3	16	-9	11	-5	15
Nc1c(C(=O)NCC2CCCO2)sc2nc3c(c(-c4ccco4)c12)CC/C3=C\c1ccco1 (centres undefined)	89*	2	9	1	-13	11
O=c1c2ccccc2c2ccccc2c(=O)n1Nc1ccccc1	-12	8	-35	6	2	10
O=S(=O)(NCC[C@@H]1CC[C@H](NS(=O)(=O)c2cccc(F)c2)[C@@H](CO)O1)c1cccc(F)c1	/	/	/	1	/	/
O=C1/C(=C/c2ccc(Cl)cc2)SC(=S)N1CCC(=O)N1CCCCC1CCO (centres undefined)	13	19	20	4	-12	39
COCCCNC(=O)CCc1c(C)nc2c(c(C)nn2-c2ccccc2)c1C	17	5	6	20	-1	8
C/C(Cl)=C\Cn1c(O)c(N=NC(N)=S)c2cc(Br)ccc21	-3	56*	26	19	-6	0
O=C(CCN1C(=O)/C(=C/c2ccccc2F)SC1=S)Nc1ccccn1	10	22	-28	12	-19	-9
O=C(Nc1ccc(S(=O)(=O)N2CCCCC2)cc1)c1ccc(CN2CCOCC2)cc1	68*	-9	53*	-2	4	45
Cc1cccc(N2CC(C(=O)Nc3ccc4c(c3)OCCO4)CC2=O)c1C (centres undefined)	63*	-8	34	27	9	39
COc1ccc(/C=N\NC(=O)c2ccc(Cn3cc(Br)c([N+](=O)[O-])n3)o2)c(OC)c1C	63*	-10	5	16	-24	3
COc1ccc(Nc2c3c(nc4ccccc24)CCCC3)cc1OC	-1	-3	-7	22	-6	5
Cc1ccc(C(=O)NNC(=O)CCCN2C(=O)/C(=C/c3ccccc3Cl)SC2=S)cc1	48	20	34	87*	-10	49
SMILES	TWEAK Fn14 block	CF NFkB inh	TROY signal inh	HIF-2a inh	KKLEB tox	Peg3 promoter
Cc1ccc(NN2C(=O)C=CC2=O)cc1	53*	-2	36	12	5	8
COc1cc(OC)nc(Nc2nc(C(N)Cc3ccc(Cl)cc3)cs2)n1 (centres undefined)	-37	12	-10	7	-11	99*
COC(=O)c1ccc2nc(-c3ccc(S(C)(=O)=O)cc3)cn2c1	-3	3	-41	-143	-4	-160
CC1CCc2c(sc3nc(SCC(=O)O)n(-c4ccccc4)c(=O)c23)C1 (centres undefined)	89*	-10	-27	6	8	-1
CCCCCCCCCCCCCCCCn1cc[n+](C)c1	78*	84*	42	82*	-94*	108*
NC(=O)C1(C(=O)O)OC1(c1ccc(Cl)cc1)c1ccccc1Cl (centres undefined)	-1	-1	-20	3	7	-11
CC1CCCN(CCCNC(=O)c2ccc3c(c2)N(Cc2ccc(F)cc2)C(=O)c2ccccc2S3=O)C1 (centres undefined)	13	-10	7	7	0	14
O=C(CNC(=O)c1ccccc1)c1ccccc1	50*	3	-24	-133	-10	-169
CC(=O)N1c2ccc(S(=O)(=O)NCC3CCC(C(=O)Nc4cc(C)ccn4)CC3)cc2CC1C (centres undefined)	56*	26	30	10	-3	88*
COc1ccc([N+](=O)[O-])cc1/C=N/NC(=O)Cc1ccccc1	-3	6	8	17	-9	6
O=C(/C(=C/O)N=Nc1cccc(C(F)(F)F)c1)c1ccccc1	-3	26	19	-2	-6	9
CN(Cc1ccccc1)C(=O)c1ccc2sc([C@H]3C[C@H](O)[C@@H](CO)O3)nc2c1	2	-6	3	-10	-3	4
O=C(NC1CCN(S(=O)(=O)c2ccc(F)cc2)CC1)c1ccco1	-2	3	3	-1	-3	3
CC(=O)NCCc1ccc(C(=O)COC(=O)c2ccc(C)s2)cc1	-21	-18	-16	-14	4	-57
COC(=O)C[C@H]1C=C[C@@H](NC(=O)C2CC2)[C@@H](CO)O1	/	/	/	6	/	/
CCOc1ccc2nc(COC(=O)c3cccs3)c(C(=O)c3ccccc3)[n+]([O-])c2c1	34	14	41	-54	1	-42
NC(COCc1ccccc1)c1csc(Nc2ccc(C(F)(F)F)cn2)n1 (centres undefined)	-8	-5	13	9	7	102*
Cc1ccc(NC(=O)c2ccc(S(=O)(=O)N(C)c3ccccc3)cc2)cc1S(=O)(=O)N1CCOCC1	59*	6	39	25	0	4
Cc1ccc(-c2nc(NC(=O)CSc3nnc4scc(-c5ccccc5)n34)ns2)cc1	48	9	52*	-12	-8	-4
CC(=O)N1CCc2cc(Br)cc(S(=O)(=O)NCCCN(C)Cc3ccccc3)c21	98*	7	-4	15	-5	-12
Cc1cc(=O)oc2c3c(cc(OCC(=O)N[C@@H](C)C(=O)O)c12)OC(C)(C)CC3	76*	4	-16	11	10	12
